Rows were chosen to be rich in hits. Some 3.6% of all compounds tested hit in one or more screens of this group.
BoNT F protease – BoNT/F light chain protease inhibitors, primary screen, biochemical, flow cytometry, MLPCN library. Botulinum neurotoxin type F light chain protease (Clostridium botulinum). Multiplex microsphere protease cleavage assay. AID 588497, 2011. 360,000 tested, 0.22% active. inhibition, % at 10 µM; in the data active = inhibition above about 35%, passing the limit was not always enough; inconclusive = no clear call, values can overlap the other calls
BoNT-A LC inh2 – BoNT/A light chain protease inhibitors, primary screen, biochemical, flow cytometry, MLPCN library. Botulinum neurotoxin type A light chain protease (Clostridium botulinum A str. ATCC 3502). multiplex microsphere protease substrate cleavage. inhibition, % at 10 µM. 360,000 tested, 0.17% active. AID 588499, 2011
MazF activator – activators of E. coli MazEF toxin-antitoxin RNase, primary screen, biochemical, fluorescence, uHTS | activation, % at 20 µM | FAM/BHQ RNA-DNA oligo cleavage fluorescence, 5 h | AID 504720, 2011 | 350,000 tested, 0.32% active | Endoribonuclease toxin MazF (Escherichia coli (strain K12)), P0AE70; in the data active = activation above about 50%
Target sequence (P0AE70 whole entry, looked up): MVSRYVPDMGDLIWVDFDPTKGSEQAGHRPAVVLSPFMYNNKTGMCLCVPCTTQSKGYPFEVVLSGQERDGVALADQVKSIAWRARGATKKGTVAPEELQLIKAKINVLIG
Autofluor counter – flagged as autofluorescent in microsphere protease counterscreen; fluorescence intensity (concentration not given with the values); 360,000 tested, 3.1% active; AID 624483; compound autofluorescence counterscreen, microsphere flow cytometry; active compounds read high; in the data active = fluorescence intensity above about 16000; inconclusive = no clear call, values can overlap the other calls
Anthrax LF prot – Bacillus anthracis LF protease inhibitors, primary screen, biochemical, multiplex microsphere, MLPCN library | AID 588501, 2011 | inhibition, % at 10 µM | multiplex microsphere protease cleavage assay | 360,000 tested, 0.12% active
Of the large screens only hits and unclear results are named; the others gave an inactive call. Cut-off read from the data, not from the text of the source, unless noted: active = inhibition above about 30%; inconclusive = no clear call, values can overlap the other calls; inactive = below that.

c1ccc(Oc2cnc3ccccc3n2)cc1	Autofluor counter 23310
Cc1ccc2nc(N3CCN(C)CC3)c(C#N)cc2c1	none
CCOc1ccccc1NC(=O)c1nnn(CC(=O)Nc2ccc3c(c2)OCO3)c1N	none
COc1ccc(C2C(=O)N(C3CCCCC3)CC(=O)N2CCc2ccccc2)cc1OC (centres undefined)	Autofluor counter 21105
CCO/C(=C/c1sc2ccc(OC)cc2[n+]1CCCS(=O)(=O)[O-])CC	none
CCC[C@H]1CN(c2ccc(OC)cc2)C(=O)[C@@H]1CC(=O)NC	none
O=C(CSc1nc2ccccc2c(=O)[nH]1)Nc1ccc(Br)cc1	none
O=C(Nc1ccc(OCc2ccccc2)cc1)c1cccs1	BoNT F protease inconclusive
CCCC(=O)Nc1ccc2oc(-c3ccc(OC)c(Br)c3)nc2c1	Autofluor counter 21634
O=S(=O)(c1cccs1)N1CCN(c2ccccn2)CC1	Autofluor counter 22816
CC(C)C(=O)Nc1ccc(NC(=O)c2cc3ccccc3o2)cc1	Autofluor counter 22449
Cc1ncc2c(c1OC(=O)c1ccccc1)COC(C)(C)OC2	BoNT-A LC inh2 inconclusive, Autofluor counter 23118
O=C(COC(=O)c1cc[n+]([O-])cc1)NC(=O)c1ccc(OC(F)F)cc1	none
Cc1ccc(C(c2nc3ccccc3[nH]2)n2c(-c3ccccc3)nc3ccccc32)cc1 (centres undefined)	none (no result: MazF activator)
O=C(COC(=O)c1ccc(S(=O)(=O)N2CCCCC2)cc1)NCc1ccc(F)cc1	none
CCC(=O)Nc1nc(-c2ccccc2)ns1	Autofluor counter 21302
CC(NC(=O)c1ccccc1Br)c1nnc(SCc2ccc([N+](=O)[O-])cc2)n1C (centres undefined)	Autofluor counter 19315
COc1ccc(CCNC(=O)Cn2nnc(-c3ccc(N4CCOCC4)cc3)n2)cc1OC	none
CC(=O)CSc1nnc(-c2ccc(S(=O)(=O)N3CCOCC3)cc2)n1C	none
Cc1nc(SCC(=O)NC(C)c2ccccc2)c2oc3ccccc3c2n1 (centres undefined)	Autofluor counter 19999
O=C(NC1CCCCC1)C(c1cccnc1)N(C(=O)CCl)c1ccccc1Cl (centres undefined)	BoNT F protease 38
COc1ccccc1C(=O)NCc1ccco1	none
Cc1cc2ccccc2n1CCNC(=O)c1cccs1	BoNT-A LC inh2 79
CCC(C)NC(=O)C1CC(c2ccc(OC)cc2)=NO1 (centres undefined)	Autofluor counter 20670
CC(C)(C)c1ccc(S(=O)(=O)NCC(=O)N2CCCC2)cc1	none
CC1(C)Cc2ccccc2-c2nnc(SCC(=O)N3CCc4ccccc43)n21	Autofluor counter 24428
COC(=O)Cn1c2ccc(F)cc2c2nc(C)sc21	Autofluor counter 22219
COc1ccc(NC(=O)Nc2cccc3c2O[C@H](CN(C)S(C)(=O)=O)[C@@H](C)CN([C@H](C)CO)C3=O)cc1	none
CC1(C)CC(=O)C=C(c2ccc(COC(=O)c3ccc(-c4ccccc4)cc3)cc2)C1=O	none
Cc1ccc2cc(C(c3nnnn3Cc3ccccc3)N3CCc4ccccc43)c(=O)[nH]c2c1 (centres undefined)	none
CC(=O)c1ccc(OCCCC(=O)Nc2cc(Cl)ccc2-n2cncn2)cc1	none
CCOC(=O)c1ccc(NC(=S)NCCCN2CCCCC2)cc1	BoNT-A LC inh2 inconclusive, Autofluor counter 22858
COc1ccc(NC(=O)c2ccc(S(=O)(=O)N3CCOCC3)cc2)c(OC)c1	Autofluor counter 24065
CC1=Nc2ccccc2/C1=C\c1nc(-c2ccccc2)oc1O	none
Cc1ccc(C)n1Cc1ccc(C(=O)O)cc1	Autofluor counter 24761
O=C(CN1CCCCCC1)Nc1ccccc1F	none
CCOC(=O)c1c(C)c(C(=O)NCCOC)c(C)n1CC	Autofluor counter 23521
COc1ccc(CCNC(=O)c2ccc(CS(=O)(=O)c3ccc(Cl)cc3)o2)cc1OC	Autofluor counter 17952
Nc1cc(S(=O)(=O)N2CCOCC2)ccc1N1CCCCC1	none
Cc1cc(C)cc(OCC(=O)NNC(=O)CC(C)c2ccccc2)c1 (centres undefined)	none
COC(=O)COc1cccc(-n2cnnn2)c1	none
CN(C)S(=O)(=O)c1ccc2nc(NC(=O)c3cccnc3)sc2c1	none
Cc1nn(Cc2ccc(Cl)c(Cl)c2)c(C)c1NC(=O)c1cc(-c2ccco2)on1	Autofluor counter 21457
Cc1c(C(=O)OCC(=O)NCCc2ccc(S(N)(=O)=O)cc2)oc2ccccc12	none
O=C1/C(=N\S(=O)(=O)c2cccs2)C([n+]2ccc(CCCc3ccccc3)cc2)=C([O-])c2ccccc21	none (no result: BoNT F protease, BoNT-A LC inh2, Autofluor counter, Anthrax LF prot)
CCN1C(=O)C2(C(C#N)=C(N)Oc3n[nH]c(-c4ccccc4)c32)c2ccccc21 (centres undefined)	Autofluor counter 16247
O=C(O)Cc1ccc(NC(=O)Cc2ccc3ccccc3c2)cc1	none
CCN(CC)c1ccc2cc(C(=O)NCc3ccc(F)cc3)c(=N)oc2c1	none (no result: MazF activator)
COCCn1c(N)c(S(=O)(=O)c2cccs2)c2nc3ccccc3nc21	none
O=C1N/C(=C/c2ccc(N3CCOCC3)cc2)C(=O)N1Cc1ccc(F)cc1	Autofluor counter 18011
Cn1c(=O)c2c(ncn2CC(=O)Nc2nc(-c3ccccc3Cl)cs2)n(C)c1=O	MazF activator 73.8
Cc1n[nH]c(=O)nc1NC(C)c1ccccc1 (centres undefined)	Autofluor counter 22579
CC(NC(=O)c1ccccc1)C(=O)NNC(=O)c1ccccc1Cl (centres undefined)	none
Cc1nc2cc(-c3ccccc3)nn2c(C)c1CCC(=O)N1CCN(c2ccccc2)CC1	none
CCOC(=O)c1c(C)n(C)c2ccc(OCC(O)Cn3nc(C)cc3C)cc12 (centres undefined)	Autofluor counter 16244
CCOC(=O)c1nnn(-c2nonc2N)c1CN1CCc2ccccc2C1	Autofluor counter 20264
CCN(CC(=O)NCc1cccs1)C(=O)c1ccc(S(=O)(=O)Nc2ccccc2C)cc1	Autofluor counter inconclusive
COc1ccc(NC(=O)CN(C)C(=O)c2cn(-c3ccccc3)nc2-c2cccnc2)cc1	none
COCCN1C[C@@H](CO)O[C@@H](n2cnc3c(N4CCCC4)ncnc32)C1	none (no result: MazF activator)
COc1ccccc1NC(=O)c1ccccc1-c1nc(-c2ccccc2OC)no1	Autofluor counter 21774
COc1ccc(CCC(=O)N2CCC3(CC2)OCCO3)cc1	Autofluor counter 16327
Cc1oc2c(CN3CCCCC3C)c(O)ccc2c(=O)c1-c1ccc(Br)cc1 (centres undefined)	BoNT F protease inconclusive
CCCCCCC(=O)N(O)C1CC(=O)N(c2ccc(C)cc2)C1=O (centres undefined)	BoNT-A LC inh2 30
CCOc1ccc(C2C(C#N)=C(N)N3C(=C2C#N)Sc2ccccc23)cc1 (centres undefined)	MazF activator 100

Compound activity from PubChem BioAssay.
